Source: PubChem BioAssay (NCATS)
Inconclusive results are not listed. The source made the active and inactive calls. Calls come from the whole dose curve; as a rule, active = well fitted curve in the direction sought with a large enough effect; inconclusive = small, poorly fitted or top-dose-only effect, or another doubt; inactive = no such curve, though single readings can be large; an effect the other way counts as inactive or inconclusive.

Columns and labels:
[1] = system: MCC-13; experiment: qHTS assay to identify novel small-molecules to repurpose for Merkel cell carcinoma treatment (AID 1296009); conditions: MCC and control cell lines, CellTiter-Glo viability, 72 h; series mostly up to 46 µM; note: nearly all actives have a fitted effect of over 60% in size
Procedure, shortened: (§1)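 After compound transfer in DMSO, plates were kept 72 hr at 37 degree celsius. Luminescent ATP signal from CellTiter-Glo served as viability measure, normalized against DMSO and no-cell controls.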

[2] = system: MCC-26; experiment: as above; conditions: MCC and control cell lines, CellTiter-Glo viability, 72 h; series mostly up to 46 µM
Procedure, shortened: as §1

[3] = system: MKL-1; experiment: as above; conditions: MCC and control cell lines, CellTiter-Glo viability, 72 h; series mostly up to 46 µM
Procedure, shortened: as §1

[4] = system: MKL-2; experiment: as above; conditions: MCC and control cell lines, CellTiter-Glo viability, 72 h; series mostly up to 46 µM
Procedure, shortened: as §1

[5] = system: UISO; experiment: as above; conditions: MCC and control cell lines, CellTiter-Glo viability, 72 h; series mostly up to 46 µM
Procedure, shortened: as §1

[6] = system: WaGa; experiment: as above; conditions: MCC and control cell lines, CellTiter-Glo viability, 72 h; series mostly up to 46 µM
Procedure, shortened: as §1

[7] = system: C33A; experiment: Primary qHTS to identify gynecologic anti-cancer compounds using libraries of approved drugs and bioactive compounds (AID 1345084); conditions: Gynecologic cancer cell panel viability, ATPlite luminescence, 48 h; series mostly up to 57.5 µM; note: nearly all actives have a fitted effect of over 55% in size
Procedure, shortened: (§2)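 In this quantitative HTS, cell killing is estimated from loss of ATP-dependent luciferase light. Cells see five compound concentrations over a 48 h exposure.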

[8] = system: CAOV3; experiment: as above; conditions: Gynecologic cancer cell panel viability, ATPlite luminescence, 48 h; series mostly up to 57.5 µM
Procedure, shortened: as §2

[9] = system: CASKI; experiment: as above; conditions: Gynecologic cancer cell panel viability, ATPlite luminescence, 48 h; series mostly up to 57.5 µM
Procedure, shortened: as §2

[10] = system: Es-2; experiment: as above; conditions: Gynecologic cancer cell panel viability, ATPlite luminescence, 48 h; series mostly up to 57.5 µM
Procedure, shortened: as §2

[11] = system: HeLa; experiment: as above; conditions: Gynecologic cancer cell panel viability, ATPlite luminescence, 48 h; series mostly up to 57.5 µM
Procedure, shortened: as §2

[12] = system: Hek293T; experiment: as above; conditions: Gynecologic cancer cell panel viability, ATPlite luminescence, 48 h, control line for the selectivity index; series mostly up to 57.5 µM
Procedure, shortened: as §2

[13] = system: JEG-3; experiment: as above; conditions: Gynecologic cancer cell panel viability, ATPlite luminescence, 48 h; series mostly up to 57.5 µM
Procedure, shortened: as §2

[14] = system: OV90; experiment: as above; conditions: Gynecologic cancer cell panel viability, ATPlite luminescence, 48 h; series mostly up to 57.5 µM
Procedure, shortened: as §2

[15] = system: PA-1; experiment: as above; conditions: Gynecologic cancer cell panel viability, ATPlite luminescence, 48 h; series mostly up to 57.5 µM
Procedure, shortened: as §2

[16] = system: SKOV3; experiment: as above; conditions: Gynecologic cancer cell panel viability, ATPlite luminescence, 48 h; series mostly up to 57.5 µM
Procedure, shortened: as §2

[17] = system: Tov-21-G; experiment: as above; conditions: Gynecologic cancer cell panel viability, ATPlite luminescence, 48 h; series mostly up to 57.5 µM
Procedure, shortened: as §2

[18] = system: Tov112D; experiment: as above; conditions: Gynecologic cancer cell panel viability, ATPlite luminescence, 48 h; series mostly up to 57.5 µM
Procedure, shortened: as §2

Measured: Potency

Cn1c([N+](=O)[O-])cnc1COC(N)=O
inactive: all assays above

Cc1cc(-n2nc3ccc(Cl)cc3n2)c(O)c(C(C)(C)C)c1
inactive: all assays above

Cc1ccc(C(C)C)c(O)c1
inactive: all assays above

C[C@@H]1CCC[C@H](C)N1
inactive: all assays above

CC[N+](CC)(CC(=O)Nc1c(C)cccc1C)Cc1ccccc1
inactive: all assays above

NS(=O)(=O)c1cc2c(cc1C(F)(F)F)NCNS2(=O)=O
not listed: [8]
inactive: all other assays above

C=CCSCC1Nc2cc(Cl)c(S(N)(=O)=O)cc2S(=O)(=O)N1 (configuration not stated)
not listed: [8]
inactive: all other assays above

Cc1ccc(S(=O)(=O)NC(=O)NC2CCCCC2)cc1
inactive: all assays above

NCC1CCC(C(=O)Oc2ccc(CCC(=O)O)cc2)CC1 (configuration not stated)
inactive: all assays above

O=C(/C=C/c1ccccc1)OCc1ccccc1
inactive: all assays above

Cc1ccc2c(c1)c1c3n2CCNC3CCC1 (configuration not stated)
not listed: [16]
inactive: all other assays above

O=C(/C=C/c1ccc(O)c(O)c1)O[C@@H]1C[C@@](OC(=O)/C=C/c2ccc(O)c(O)c2)(C(=O)O)C[C@@H](O)[C@@H]1O
inactive: all assays above

CC(C)CCCC(C)CCCC(C)CCCCC(C)CCCC(C)CCCC(C)C (configuration not stated)
inactive: all assays above

C[N+]1(C)CCCC(OC(=O)C(O)(c2ccccc2)c2ccccc2)C1 (configuration not stated)
inactive: all assays above

Nc1ccncc1N
inactive: all assays above

C1CCN2C[C@@H]3C[C@@H](CN4CCCC[C@@H]34)[C@H]2C1
not listed: [14]
inactive: all other assays above

CCS(=O)(=O)CCn1c([N+](=O)[O-])cnc1C
not listed: [9]
inactive: all other assays above

CCOc1ccccc1O[C@H](c1ccccc1)[C@H]1CNCCO1
not listed: [16]
inactive: all other assays above

O=C(O)CCC(=O)O
inactive: all assays above

COCC(=O)Nc1c(I)c(C(=O)NCC(O)CO)c(I)c(C(=O)N(C)CC(O)CO)c1I (configuration not stated)
not listed: [10]
inactive: all other assays above

CN1CCN(C(=O)C2CCCCC2)CC1
not listed: [16]
inactive: all other assays above

CC1(c2ccccc2)OC(C(=O)O)=CC1=O (configuration not stated)
not listed: [12] | [15]
inactive: all other assays above

C/C=C/C(=O)N(CC)c1ccccc1C
not listed: [8]
inactive: all other assays above

O=C(NCC(O)CO)c1c(I)c(C(=O)NCC(O)CO)c(I)c(N(CCO)C(=O)CO)c1I (configuration not stated)
inactive: all assays above

CC(C)(C)C(=O)OCOC(=O)[C@@H]1N2C(=O)[C@@H](NC(=O)[C@H](N)c3ccccc3)[C@H]2SC1(C)C
inactive: all assays above

CC(O)CCCCn1c(=O)c2c(ncn2C)n(C)c1=O (configuration not stated)
inactive: all assays above

O=C(Cn1ccnc1[N+](=O)[O-])NCc1ccccc1
inactive: all assays above

NNC(=O)CP(=O)(c1ccccc1)c1ccccc1
inactive: all assays above

CCCCCC(C)N (configuration not stated)
inactive: all assays above

COc1ccccc1OC(=O)Oc1ccccc1OC
inactive: all assays above

Cc1[nH]c(C)c(Cl)c(=O)c1Cl
inactive: all assays above
